Test results: PubChem BioAssay AID1570 (National Center for Advancing Translational Sciences (NCATS), 2009)
Records with an inconclusive call do not appear. A call without a number means that no potency is given here. The source made the active and inactive calls. The call rests on the fitted dose curve; in most records, active means well fitted inhibition curve with a large enough effect; inconclusive means small, poorly fitted or top-dose-only effect, or effect the other way; inactive means flat fitted curve, though single readings scatter.

Biological target: Thyroid hormone receptor beta (Homo sapiens) (UniProt P10828)
Sequence (P10828 whole entry, looked up): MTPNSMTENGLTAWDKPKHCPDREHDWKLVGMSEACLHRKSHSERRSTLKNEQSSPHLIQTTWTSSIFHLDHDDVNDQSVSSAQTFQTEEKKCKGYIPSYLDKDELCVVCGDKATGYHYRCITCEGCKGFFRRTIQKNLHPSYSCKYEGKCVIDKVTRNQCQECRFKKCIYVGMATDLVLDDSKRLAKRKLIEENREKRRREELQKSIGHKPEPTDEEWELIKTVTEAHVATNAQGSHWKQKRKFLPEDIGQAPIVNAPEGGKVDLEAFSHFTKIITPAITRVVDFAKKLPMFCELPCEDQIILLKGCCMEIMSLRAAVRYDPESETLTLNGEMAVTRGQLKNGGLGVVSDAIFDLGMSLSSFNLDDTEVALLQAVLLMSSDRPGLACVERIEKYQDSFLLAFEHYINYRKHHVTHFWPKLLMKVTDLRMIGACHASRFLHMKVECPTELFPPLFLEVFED
Assay: Concentration Response Confirmation Assay for Inhibitors of the Interaction of Thyroid Hormone Receptor and Steroid Receptor Coregulator 2, Fluorescein Fluoroprobe
Settings: TRbeta LBD / fluorescein-SRC2 peptide, fluorescence polarization, 5 h; series mostly up to 92.2 µM
From the text: NIH Molecular Libraries Probe Production Network [MLPCN] NIH Chemical Genomics Center [NCGC] MLPCN Grant: DK058080 Assay Provider: R. Kip Guy, St. Jude Children's Research Hospital NCGC Assay Overview: Thyroid receptor (TR) regulates many homeostatic processes including basal metabolism, cardiovascular function, body weight, and lipid trafficking. TR modulators are potential therapeutics for obesity and hyperlipidemias but current thyroid analogs have undesirable side effects, particularly cardiac stimulation. To identify inhibitors that specifically prevent the interaction of TR with the steroid receptor coregulator 2 (SRC2), a fluorescence polarization assay was screened (Arnold et al., 2006). […] Small molecule inhibitors that block the interaction of TR and SRC2 are detected by a decrease in fluorescence polarization. […]
NCGC Assay Protocol Summary: Five uL/well 0.6 uM TRbeta and 20 nM SRC2 Fluorescein in protein buffer (20mM Tris hydrochloride, 100mM NaCl, 10% glycerol, 1mM EDTA, 0.01% NP-40, 1mM DTT, 1uM T3 and 5% DMSO) was dispensed into black solid 1536-well plates (Grenier) using a solenoid-based dispenser. […] The plates were read by an Envision (Perkin Elmer) to detect fluorescence polarization of SRC2 Fluorescein (480 nm excitation and 535 nm emission). […]

SMILES: CCn1nc(-c2cccs2)nc2c(=O)n(C)c(=O)nc1-2
- Potency: inactive

SMILES: COP(=S)(OC)Oc1ccc([N+](=O)[O-])cc1
- Potency: 14.1 µM (active)
